We go through eight compounds from PubChem BioAssay (NCATS).

Where “and” joins values, the source holds several entries; their conditions need not be identical. Equal entries are not always repeated. Records with an inconclusive call do not appear. Calls of active or inactive are those of the source. Unless noted, the call rests on the fitted dose curve.

Assay [1] can be described thus: qHTS for Inhibitors of the Functional Ribonucleoprotein Complex (vRNP) of Lassa (LASV) Arenavirus: LASV Primary Screen - GLuc reporter signal (AID 1347082; calls by dose curve; tested in HEK293 reporter line; further: on the % scale 0 is the no-effect control and ±100 the full control effect; nearly all actives have a fitted effect of over 60% in size).
The nature of assay [2]: qHTS for Inhibitors of the Functional Ribonucleoprotein Complex (vRNP) of Lassa (LASV) Arenavirus: Viability assay - alamar blue signal for LASV Primary Screen (AID 1347083; calls by dose curve; tested in HEK293 reporter line; further: on the % scale 0 is the no-effect control and ±100 the full control effect; nearly all actives have a fitted effect of over 80% in size). A general note: qHTS replaces the single test concentration by a dilution series.
Assay [3] is described as follows: qHTS for Inhibitors of the Functional Ribonucleoprotein Complex (vRNP) of Lymphocytic Choriomeningitis Arenaviruses (LCMV): Viability assay - alamar blue signal for LCMV Primary Screen (AID 1347085; calls by dose curve; tested in HEK293 reporter line; further: on the % scale 0 is the no-effect control and ±100 the full control effect; nearly all actives have a fitted effect of over 80% in size).
Assay [4] addresses Nucleoprotein (Lymphocytic choriomeningitis virus (strain Armstrong)) (UniProt P09992). As to the kind of experiment: qHTS for Inhibitors of the Functional Ribonucleoprotein Complex (vRNP) of Lymphocytic Choriomeningitis Arenaviruses (LCMV): LCMV Primary Screen - GLuc reporter signal (AID 1347086). Further: on the % scale 0 is the no-effect control and ±100 the full control effect; nearly all actives have a fitted effect of over 70% in size.
The nature of assay [5]: qHTS for inhibitors of Rabies Virus screened against the NCATS CANVASS Library (AID 1347402). Further: 0% is about no effect.
A short description of assay [6]: Primary qHTS for inhibitors of SARS-S pseudo-typed particle cell entry (AID 1479145). Further: nearly all actives have a fitted effect of over 45% in size.
A short description of assay [7]: Primary qHTS for Huh7 cytotoxicity: counterscreen for inhibitors of MERS-S pseudotyped particle cell entry (AID 1479147). To be noted: outcome: dose series up to 57.1 µM unless noted.
A short description of assay [8]: Primary qHTS for inhibitors of MERS-S pseudo-typed particle cell entry (AID 1479149). Further: nearly all actives have a fitted effect of over 60% in size.
Assay [9] can be described thus: Primary qHTS for Vero E6 cytotoxicity: counterscreen for inhibitors of SARS-S pseudo-typed particle cell entry (AID 1479150). The following applies: outcome: dose series up to 57.1 µM unless noted.
Assay [10] can be described thus: Cytotoxicity counterscreen for inhibitors of SARS-CoV-2 cell entry (AID 1645845). Further: nearly all actives have a fitted effect of over 50% in size. In short, it runs like this:
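HEK293-ACE2 cells (Expi293F stably expressing human ACE2) seeded overnight, then compound for 1 h plus 48 h at 37C. Viability as ATP content by luminescence; normalized to wells with cells and media-only wells.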
On the technique in general: The purpose of a counterscreen is to sort out artefacts and off-target activity.

Assay [11] in a line: Primary qHTS to identify inhibitors of SARS-CoV-2 cell entry (AID 1645846). Further: nearly all actives have a fitted effect of over 45% in size. To be noted: activity change, negative = inhibition: at 57.1 µM (top of the series) unless noted. A digest of the protocol: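 HEK293-ACE2 (Expi293F, stable hACE2), 1500 cells/well, o/n 37C; cpd 23 nL pin, 1 h; MLV-PP w/ SARS-CoV-2-S (Wuhan-Hu-1, Δ19 C-term); 48 h 37C; Bright-Glo luminescence; normalized vs S-PP and bald PP.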

For assay [12], the target named is Endonuclease 4 (Escherichia coli (strain K12)) (UniProt P0A6C1). The assay can be described thus: Counterscreen for APE1 Inhibitors: qHTS Validation Assay for Inhibitors of Endonuclease IV (AID 1708; active means well fitted curve in the direction sought with a large enough effect; an effect the other way counts as inactive or inconclusive; further: on the % scale 0 is the no-effect control and ±100 the full control effect). A digest of the protocol:
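E. coli EndoIV at 2 nM final, preincubated 15 min at room temperature with compound, then 50 nM TAMRA/BHQ-2 THF abasic-site duplex added. Buffer: 50 mM Tris-HCl pH 7.5, 50 mM NaCl, 2 mM MgCl2, 1 mM DTT, 0.01% Tween-20. Kinetic fluorescence increase, third minus first read.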

Assay [13] is described as follows: Validation screen for inhibitors of Lassa infection (AID 463096). Further: on the % scale 0 is the no-effect control and ±100 the full control effect.
Assay [14] has as its target Alpha-galactosidase (Coffea arabica) (UniProt Q42656). As to the kind of experiment: Counterscreen for Glucocerebrosidase Inhibitors: qHTS Assay for Coffee Bean alpha-Galactosidase at pH 4.5 (AID 957; active means well fitted curve in the direction sought with a large enough effect; an effect the other way counts as inactive or inconclusive;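 further: plate controls were enzyme alone for no effect and no enzyme for full effect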). A digest of the protocol: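 Coffee bean enzyme (2 nM) with 80 uM 4-methylumbelliferyl alpha-D-galactopyranoside in 50 mM citric acid, 0.005% Tween-20, pH 4.5, 20 min at room temperature; compounds 0.7 nM–77 uM. Stopped at pH 10, fluorescence 365/440 nm; AC50 from Hill fits.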

Assay [15] shares this target. The assay can be described thus: Counterscreen for Glucocerebrosidase Inhibitors: qHTS Assay for Coffee Bean alpha-Galactosidase at pH 5.9 (AID 998; active means well fitted curve in the direction sought with a large enough effect; an effect the other way counts as inactive or inconclusive;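 further: plate controls were uninhibited enzyme for no effect and no-enzyme basal signal for full effect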). A digest of the protocol:
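Green coffee bean enzyme (2 nM) with 4-methylumbelliferyl alpha-D-galactopyranoside (80 uM) in 50 mM citric acid, 0.005% Tween-20, pH 5.9, 20 min at room temperature; compounds 0.7 nM–77 uM. Stopped at pH 10, fluorescence Ex365/Em440; Hill-fit AC50.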

The nature of assay [16]: AP1 Signaling Pathway (AID 357; active means well fitted curve in either direction with a large enough effect, not every such curve was filed as active;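 further: ME-180 reporter cells stimulated with EGF at its EC50 level; on the % scale 0 is the no-effect control and ±100 the full control effect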). A digest of the protocol: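 In this screen, ME-180 cells in Opti-MEM with 0.5% dialyzed FBS received EC50 EGF and compound titrations for 5 h. AP-1 reporter beta-lactamase was detected via CCF4 ratio, giving AC50 for positive and negative modulators.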
Assay [17] can be described thus: NFAT Signaling Pathway (AID 444; active means well fitted curve in either direction with a large enough effect, not every such curve was filed as active;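 further: carbachol stimulus at about its EC50 of 1 µM final; on the % scale 0 is the no-effect control and ±100 the full control effect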). The following applies: Jurkat NFAT-bla M1, carbachol, beta-lactamase ratio, 5 h; at 17.2 µM (top of the series). In short, it runs like this:
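Jurkat cells with NFAT-driven β-lactamase reporter and co-expressed M1 receptor, stimulated with carbachol (final 1 uM, ~EC50), compound titration, 5 h at 37 °C. CCF4 loaded 1 h at RT; 460/530 nm ratio gave %activity and AC50.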

Assay [18] in a line: Stat Signaling Pathway (AID 446; active means well fitted curve in either direction with a large enough effect, not every such curve was filed as active). A digest of the protocol:
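Screening format detects activators and inhibitors alike: ME-180 SIE-bla cells stimulated at 40 pM IL-6 for 5 hrs with compound, then dual-emission beta-lactamase read at 405 nm excitation.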

The target in assay [19] is Glucocorticoid receptor (Homo sapiens) (UniProt P04150). As to the kind of experiment: GR-GFP Redistribution (AID 450;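 active means compounds whose dose series gives a full or clear partial fitted curve of increased nuclear translocation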; further: potency means the concentration at half of the fitted maximal effect). The following applies: U2OS GR-GFP nuclear translocation, laser cytometry, 2 h.
Glucocorticoid receptor (Homo sapiens), sequence (P04150 whole entry, looked up, the tested form may be a part): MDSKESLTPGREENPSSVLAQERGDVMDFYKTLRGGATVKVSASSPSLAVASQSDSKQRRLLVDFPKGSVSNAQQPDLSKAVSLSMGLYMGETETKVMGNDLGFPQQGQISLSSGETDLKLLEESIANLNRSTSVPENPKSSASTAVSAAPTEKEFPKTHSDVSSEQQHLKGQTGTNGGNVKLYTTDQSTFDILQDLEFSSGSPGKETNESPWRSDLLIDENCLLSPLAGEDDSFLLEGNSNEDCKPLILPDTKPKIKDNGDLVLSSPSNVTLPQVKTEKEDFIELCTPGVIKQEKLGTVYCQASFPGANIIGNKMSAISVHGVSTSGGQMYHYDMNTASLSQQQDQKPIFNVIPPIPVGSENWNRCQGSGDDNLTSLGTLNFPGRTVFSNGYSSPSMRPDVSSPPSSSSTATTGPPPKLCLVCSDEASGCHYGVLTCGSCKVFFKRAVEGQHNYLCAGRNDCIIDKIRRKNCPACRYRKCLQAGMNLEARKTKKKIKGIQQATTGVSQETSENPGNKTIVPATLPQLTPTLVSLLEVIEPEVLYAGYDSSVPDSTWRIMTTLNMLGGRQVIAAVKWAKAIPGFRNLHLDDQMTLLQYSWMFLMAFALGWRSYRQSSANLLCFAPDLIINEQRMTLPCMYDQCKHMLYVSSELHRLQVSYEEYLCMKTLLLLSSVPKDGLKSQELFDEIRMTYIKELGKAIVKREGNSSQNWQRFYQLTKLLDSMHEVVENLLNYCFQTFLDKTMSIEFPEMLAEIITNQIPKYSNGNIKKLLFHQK
For assay [20] the target is unchanged. The assay can be described thus: GR-EFC Redistribution (AID 451). Further: potency means the concentration at half of the fitted maximal effect. To be noted: CHO-K1 GR-EFC translocation, beta-gal luminescence, 2 h. In short, it runs like this: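 CHO-K1 cells expressing nuclear EA and GR-ED fragments of b-gal; compounds titrated up to 46 uM final, 2 h at 37 C. GR nuclear translocation read as complemented b-gal luminescence after 1 h RT detection.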

Assay [21] addresses Mitogen-activated protein kinase 10 (Mus musculus) (UniProt Q61831). The assay can be described thus: JNK3 AlphaScreen Assay (AID 530; active means well fitted curve in either direction with a large enough effect, not every such curve was filed as active). A digest of the protocol:
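Pre-activated (IL-1β/TNFα) JNK3 in HepG2 lysates phosphorylates biotin-GST-cJun(1-79), 10 uM ATP; anti-phospho-cJun(Ser73) AlphaScreen read at room temperature, pH 7.6 Tris buffer. Compounds pre-incubated 15 min as titrations.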

Assay [22] deals with 3',5'-cyclic-AMP phosphodiesterase 4B (Homo sapiens) (UniProt Q07343). As to the kind of experiment: qHTS Assay for Inhibitors of PDE-IV (AID 607; active means well fitted activation curve with a large enough effect in the main read-out, with a control signal flat, not every such curve was filed as active; further: % of control where 0% means no effect). In short, it runs like this:
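The readout is membrane depolarisation from a cAMP-sensing CNG channel, detected with a potential dye at ex 535/em 590. Cells were HEK293-derived (endogenous PDE-IV) at 1000 cells/well, titrated up to 22.9 uM final.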

For assay [23], the target named is Cytochrome P450 2C19 (Homo sapiens) (UniProt P33261). As to the kind of experiment: qHTS Assay for Inhibitors and Substrates of Cytochrome P450 2C19 (AID 899; active means well fitted curve in the direction sought with a large enough effect; an effect the other way counts as inactive or inconclusive; further: potency means the concentration at half of the fitted maximal effect; nearly all actives have a fitted effect of over 60% in size). A digest of the protocol:
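Signal comes from luciferase acting on luciferin released by CYP2C19-mediated hydroxylation of Luciferin-H EGE, 10uM (KM). Assay mix: 5nM enzyme, 50mM KPO4; 60 min at 37C with NADPH regeneration. Data normalized against 57uM ketoconazole.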

A short description of assay [24]: qHTS Assay for Lipid Storage Modulators (AID 1519). To be noted: Drosophila S3 cells, BODIPY lipid droplet/cell ratio, laser cytometry, cells loaded with oleic acid. In short, it runs like this:
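Cells seeded at 5,000 per well were treated with compounds over a concentration series and loaded with oleic acid (400 uM, as added). Lipid droplet fluorescence (488 nm excitation, 500-530 nm channel) was read by laser-scanning cytometry and normalized to 20 uM Triacsin C.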

The target in assay [25] is Ubiquitin carboxyl-terminal hydrolase 1 (Homo sapiens) (UniProt O94782). The assay can be described thus: Inhibitors of USP1/UAF1: Pilot qHTS (AID 504865; active means well fitted curve in the direction sought with a large enough effect; an effect the other way counts as inactive or inconclusive;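 further: rhodamine fluorescence freed from ubiquitin-rhodamine substrate followed over time; top concentration of the series differs between compounds; on the % scale 0 is the no-effect control and ±100 the full control effect; nearly all actives have a fitted effect of over 35% in size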). A digest of the protocol:
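1nM USP1/UAF1 + cpd, 15 min RT; start w/ Ub-Rho 150nM final; kinetic FL 480/540 nm, 6 reads q60 s. Buffer 50mM HEPES pH 7.8, 0.5mM EDTA, 1mM TCEP, 0.01% Tween-20, 0.1 mg/ml BSA.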

The target of assay [26] is DNA dC->dU-editing enzyme APOBEC-3G (Homo sapiens) (UniProt Q9HC16). The assay can be described thus: qHTS for inhibitors of Vif-A3G interactions: Validation (AID 588379; active means well fitted curve in the direction sought with a large enough effect; an effect the other way counts as inactive or inconclusive; further: 0% is about no effect). A digest of the protocol:
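HeLa cells stably expressing Vif and A3G-eYFP, 700 cells/well, incubated overnight at 37 deg C, then exposed to compound overnight at 37 deg C. Inhibition of Vif-mediated degradation read as increased yellow fluorescence (Ex 488/Em 500-530) by laser-scanning cytometry.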

The subject of assay [27] is Zika virus NS2B-NS3 protease. As to the kind of experiment: Primary screen GU AMC qHTS for Zika virus inhibitors (AID 1347154; active means well fitted curve in the direction sought with a large enough effect; an effect the other way counts as inactive or inconclusive;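 further: 0% = no-inhibitor control and -100% = no-enzyme control; nearly all actives have a fitted effect of over 70% in size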). In short, it runs like this:
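Unlinked Zika NS2B hydrophilic domain–NS3 protease complex at 25 nM in 10 mM Tris-HCl pH 8.0, 0.01% Tween 20, with an AMC peptide substrate. Fluorescence change (340/450 nm) over 15 min at room temperature, normalized to controls, fitted to 4-parameter Hill.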

Nucleoprotein (Lymphocytic choriomeningitis virus (strain Armstrong)), sequence (P09992 whole entry, looked up): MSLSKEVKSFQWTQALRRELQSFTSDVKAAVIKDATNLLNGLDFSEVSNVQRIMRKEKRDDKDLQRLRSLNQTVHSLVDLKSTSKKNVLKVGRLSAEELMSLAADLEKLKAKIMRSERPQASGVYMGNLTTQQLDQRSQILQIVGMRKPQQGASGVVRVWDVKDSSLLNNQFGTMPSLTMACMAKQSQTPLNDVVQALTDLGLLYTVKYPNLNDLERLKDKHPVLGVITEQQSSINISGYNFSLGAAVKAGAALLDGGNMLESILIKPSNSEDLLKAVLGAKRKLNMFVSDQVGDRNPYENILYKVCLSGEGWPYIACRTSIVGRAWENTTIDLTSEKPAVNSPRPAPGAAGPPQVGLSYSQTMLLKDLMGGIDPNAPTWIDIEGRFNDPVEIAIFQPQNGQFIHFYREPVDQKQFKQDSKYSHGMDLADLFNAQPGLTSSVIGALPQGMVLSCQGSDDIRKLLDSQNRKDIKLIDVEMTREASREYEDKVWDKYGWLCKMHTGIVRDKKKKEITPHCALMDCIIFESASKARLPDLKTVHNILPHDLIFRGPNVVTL
Ubiquitin carboxyl-terminal hydrolase 1 (Homo sapiens), sequence (O94782 whole entry, looked up): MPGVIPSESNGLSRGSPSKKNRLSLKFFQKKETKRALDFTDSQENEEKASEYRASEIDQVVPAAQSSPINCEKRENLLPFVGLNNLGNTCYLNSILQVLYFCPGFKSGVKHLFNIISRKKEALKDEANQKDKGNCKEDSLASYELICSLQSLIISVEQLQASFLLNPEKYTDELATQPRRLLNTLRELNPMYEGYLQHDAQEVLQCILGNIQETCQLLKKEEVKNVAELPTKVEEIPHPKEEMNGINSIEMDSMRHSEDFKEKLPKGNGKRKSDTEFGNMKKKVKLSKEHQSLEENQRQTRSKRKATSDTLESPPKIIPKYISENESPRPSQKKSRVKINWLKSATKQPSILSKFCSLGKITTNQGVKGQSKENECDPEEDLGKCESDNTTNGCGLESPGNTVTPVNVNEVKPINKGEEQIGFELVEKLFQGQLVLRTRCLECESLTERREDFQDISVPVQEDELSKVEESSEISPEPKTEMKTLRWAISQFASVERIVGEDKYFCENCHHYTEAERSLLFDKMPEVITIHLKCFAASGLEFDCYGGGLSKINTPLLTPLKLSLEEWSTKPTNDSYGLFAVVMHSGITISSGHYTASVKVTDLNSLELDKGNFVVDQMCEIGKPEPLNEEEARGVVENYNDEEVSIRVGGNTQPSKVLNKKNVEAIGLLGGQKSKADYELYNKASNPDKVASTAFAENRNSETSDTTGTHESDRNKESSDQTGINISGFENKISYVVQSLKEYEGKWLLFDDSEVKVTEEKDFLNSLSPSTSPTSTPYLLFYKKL
Alpha-galactosidase (Coffea arabica), sequence (Q42656 whole entry, looked up): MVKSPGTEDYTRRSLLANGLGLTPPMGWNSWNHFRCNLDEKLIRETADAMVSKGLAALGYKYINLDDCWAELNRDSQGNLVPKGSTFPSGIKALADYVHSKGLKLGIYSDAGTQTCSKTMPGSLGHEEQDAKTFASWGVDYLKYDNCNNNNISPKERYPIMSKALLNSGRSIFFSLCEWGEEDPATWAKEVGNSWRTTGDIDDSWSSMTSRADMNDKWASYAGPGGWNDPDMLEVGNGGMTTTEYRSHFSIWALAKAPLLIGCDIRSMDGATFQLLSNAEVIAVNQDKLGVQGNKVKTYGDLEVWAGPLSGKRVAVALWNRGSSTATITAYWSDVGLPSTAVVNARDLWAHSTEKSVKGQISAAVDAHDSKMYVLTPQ
3',5'-cyclic-AMP phosphodiesterase 4B (Homo sapiens), sequence (Q07343 whole entry, looked up): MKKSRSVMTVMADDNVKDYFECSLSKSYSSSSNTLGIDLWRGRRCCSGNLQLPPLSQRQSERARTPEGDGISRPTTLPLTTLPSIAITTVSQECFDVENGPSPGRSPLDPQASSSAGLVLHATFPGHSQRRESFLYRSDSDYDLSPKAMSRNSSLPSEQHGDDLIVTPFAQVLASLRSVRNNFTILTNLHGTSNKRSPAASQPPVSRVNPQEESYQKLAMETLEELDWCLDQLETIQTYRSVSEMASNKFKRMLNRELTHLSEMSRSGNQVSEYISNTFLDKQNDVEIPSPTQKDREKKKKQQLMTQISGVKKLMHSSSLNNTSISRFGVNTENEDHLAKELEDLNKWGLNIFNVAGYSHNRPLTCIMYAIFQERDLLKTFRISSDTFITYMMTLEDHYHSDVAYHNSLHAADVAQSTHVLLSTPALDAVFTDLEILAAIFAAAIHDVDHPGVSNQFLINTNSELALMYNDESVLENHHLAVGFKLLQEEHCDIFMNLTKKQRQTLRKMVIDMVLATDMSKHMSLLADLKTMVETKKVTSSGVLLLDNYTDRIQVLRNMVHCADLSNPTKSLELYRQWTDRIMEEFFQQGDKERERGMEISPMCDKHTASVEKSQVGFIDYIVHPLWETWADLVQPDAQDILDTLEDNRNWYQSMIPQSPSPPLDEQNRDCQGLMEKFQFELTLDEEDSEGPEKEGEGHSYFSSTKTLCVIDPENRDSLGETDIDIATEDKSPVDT
Cytochrome P450 2C19 (Homo sapiens), sequence (P33261 whole entry, looked up): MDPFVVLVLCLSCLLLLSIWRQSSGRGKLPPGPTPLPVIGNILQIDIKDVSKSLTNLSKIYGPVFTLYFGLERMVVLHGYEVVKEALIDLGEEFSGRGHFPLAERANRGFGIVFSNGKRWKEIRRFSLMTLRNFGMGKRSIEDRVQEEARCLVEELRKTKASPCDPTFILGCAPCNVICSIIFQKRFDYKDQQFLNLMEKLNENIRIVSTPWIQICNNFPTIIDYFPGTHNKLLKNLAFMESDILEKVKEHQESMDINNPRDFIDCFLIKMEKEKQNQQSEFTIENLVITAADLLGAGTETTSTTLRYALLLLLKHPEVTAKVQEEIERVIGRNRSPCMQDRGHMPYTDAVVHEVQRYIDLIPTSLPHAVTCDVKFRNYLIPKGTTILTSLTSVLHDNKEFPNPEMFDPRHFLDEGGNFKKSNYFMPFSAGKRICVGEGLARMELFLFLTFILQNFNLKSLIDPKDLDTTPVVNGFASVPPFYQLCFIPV
DNA dC->dU-editing enzyme APOBEC-3G (Homo sapiens), sequence (Q9HC16 whole entry, looked up): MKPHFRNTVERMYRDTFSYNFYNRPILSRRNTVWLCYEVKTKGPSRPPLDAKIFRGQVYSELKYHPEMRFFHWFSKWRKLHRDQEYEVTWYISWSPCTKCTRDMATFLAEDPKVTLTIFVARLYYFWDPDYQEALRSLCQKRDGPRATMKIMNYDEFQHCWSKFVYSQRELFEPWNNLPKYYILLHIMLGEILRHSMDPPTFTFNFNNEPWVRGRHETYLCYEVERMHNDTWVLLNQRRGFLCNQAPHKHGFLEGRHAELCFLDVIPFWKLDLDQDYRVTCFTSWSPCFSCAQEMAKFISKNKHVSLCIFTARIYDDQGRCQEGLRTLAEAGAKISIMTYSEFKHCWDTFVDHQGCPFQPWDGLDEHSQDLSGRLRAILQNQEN

As to `O=c1cc(-c2ccc(O)c(O)c2)oc2cc(O[C@@H]3O[C@H](CO)[C@@H](O)[C@H](O)[C@H]3O)cc(O)c12`, the Potency entry in assay [1], in [2], in assay [3] and in assay [4] was “inactive” throughout. For the same compound, in assay [5], the result was inactive.
On to `C[C@]12CCC(=O)C[C@@H]1CC[C@@H]1[C@@H]2CC[C@]2(C)C=CC[C@@H]12`, for which the Potency result in assay [1], in [2], in [3], in assay [4], in assay [6] and in assay [8] was “inactive” in each case. Besides, the Potency result in assay [10] is “inactive”. Moreover, the compound was classed as inactive in assay [7] and in assay [9]. In assay [11], the activity change, negative = inhibition is -21.9%.
As for `CN[C@H](CC(C)C)C(=O)N[C@H]1C(=O)N[C@@H](CC(N)=O)C(=O)N[C@H]2C(=O)N[C@H]3C(=O)N[C@H](C(=O)N[C@H](C(=O)O)c4cc(O)cc(O)c4-c4cc3ccc4O)[C@H](O)c3ccc(c(Cl)c3)Oc3cc2cc(c3O[C@@H]2O[C@H](CO)[C@@H](O)[C@H](O)[C@H]2O[C@H]2C[C@](C)(N)[C@H](O)[C@H](C)O2)Oc2ccc(cc2Cl)[C@H]1O`, the call in [12] and in assay [9] was inactive. Also, the Potency result in [13], in assay [1], in assay [2], in assay [3], in assay [4] and in assay [6] was “inactive” each time. Also, the Potency entry in [8] and in assay [10] was “inactive” in each case. For the same compound, in [7], the outcome is “inactive [at 26.4 µM]”. Also, the activity change, negative = inhibition in [11] was -14.9% [at 27.1 µM] and -31.1% [at 27.1 µM].
Consider `CCCCCCCCCCCCCCCC(=O)OC[C@@H](NC(=O)C(Cl)Cl)[C@H](O)c1ccc([N+](=O)[O-])cc1`, for which the Potency result in assay [1], in assay [2], in [3], in assay [4], in assay [6] and in assay [8] was “inactive” in each case. Besides, the Potency result in assay [10] was “inactive”. For the same compound, the outcome in assay [7] and in assay [9] was inactive.
`CC(=O)NCCc1c[nH]c2ccc(O)cc12`: the result in [14], in assay [15] and in assay [5] was inactive. The Potency result in assay [13], in assay [1], in [2], in assay [3] and in assay [4] was “inactive” throughout.
Take `O=c1cc(-c2ccccc2)oc2cc(O)c(O)c(O)c12`: the Potency entry in assay [1], in assay [2], in [3], in assay [4] and in [11] was “inactive” each time. Further, the compound was called inactive in [5].
With `COc1cc2oc3ccccc3c(=O)c2cc1OC`, the Potency entry in assay [1], in assay [2], in [3] and in assay [4] was “inactive” throughout. Moreover, the result in [5] was inactive.
For the compound `c1cncc([C@@H]2CCCCN2)c1`, the call in [16], in assay [18] and in assay [21] was inactive. The activity change, negative = inhibition in assay [17] was -6.22% (inactive); in [24] (at 25.7 µM (top of the series)), -0.77% (inactive); in assay [24] (at 57.5 µM (top of the series)) it was -0.69% (inactive). Besides, the Potency in assay [19] was > 20.6 µM (inactive) and > 46 µM (inactive); in assay [20] it was > 20.6 µM (inactive) and > 46 µM (inactive); in [23], 2000 nM (active). For the same compound, the Potency result in [22], in assay [25], in assay [26], in [1], in assay [2] and in [3] was “inactive” in each case. The Potency result in [4] and in [27] was “inactive” throughout. Further, the max response in assay [24] (measured here: cell count channel max response) is -8.06% and -15.1%; in assay [24] (measured here: lipid channel max response), -8.76% and -13.6%.
